Source: PubChem BioAssay AID2320 (National Center for Advancing Translational Sciences (NCATS), 2010)
Records with an inconclusive call do not appear. Unmarked numbers belong to inactive results. The source made the active and inactive calls. The call rests on the fitted dose curve.

Assay: A qHTS for Small Molecule Inhibitors of Shiga Toxin (Confirmatory); further: nearly all actives have a fitted effect of over 75% in size; on activity, positive = inhibition of toxin: 0% is about no effect
Details: Cell-based Shiga toxin protection reporter assay; series mostly up to 38.3 µM; activity, positive = inhibition of toxin: at the top concentration
Potency means the concentration at half of the fitted maximal effect.

| SMILES | activity, positive = inhibition of toxin [%] | Potency |
| --- | --- | --- |
| CC1=C(C)C(OCCBr)N(c2cc(O)c(Cl)cc2F)C1=O (configuration not stated) | -15.1 |  |
| O=C(NCCN1C(=O)S/C(=C\c2ccc(Cl)cc2)C1=O)c1ccc(F)c(S(=O)(=O)N2CCOCC2)c1 |  | 6.34 µM (active) |
| O=C(NCC(=O)N1CCCC(C(F)(F)F)C1)c1ccc(Oc2ccccc2)cc1 (configuration not stated) | 11.5 |  |
| CCCC(=O)Nc1cnc(NC(=O)c2cccc(F)c2)cc1C |  | 0.711 µM (active) |
| Cc1cccc(N2CCN(C(=O)Cc3ccc(Br)cc3)CC2)c1C |  | 14.2 µM (active) |
| Cc1noc(C)c1S(=O)(=O)Nc1cccc(CO)c1 | -26.9 |  |
| Cc1ccc(-c2nnc(SCC(=O)NC3CCCC3)n2C)cc1 | -30.6 |  |
| COc1ccccc1NC(=O)CSc1nnc(CC(=O)Nc2ccccc2F)n1C | -1.04 |  |
| O=C(NCCCO)/C(=C\c1ccco1)NC(=O)c1ccco1 | 21.2 |  |
| COc1cc(O)c2c(c1)oc(=O)c1c3cc(O)c(O)cc3oc21 |  | 7.98 µM (active) |
| CC(=O)c1ccc(N2CCN(C(=O)c3ccc4nc[nH]c4c3)CC2)cc1 | 21.4 |  |
| O=C(NNC(=O)c1nc(Cl)ccc1Cl)c1ccc(F)cc1 | 23.4 |  |
| Cc1ccc(C)n1-c1ccc(NC(=O)c2ccccc2)cc1 |  | 15.9 µM (active) |
| COc1ccc(N2CCN(Cc3csc(C)c3-c3ccc(C)cc3)CC2)cc1 | -28.3 |  |
| Cc1nn(-c2ccc(C(=O)O)cc2)c2c1C(=O)CC(C)(C)C2 | -21.4 |  |
| O=C(O)C1CCCCC1C(=O)Nc1ccc(-c2ccccc2)cc1 (configuration not stated) |  | 10 µM (active) |
| O=C(Nc1nnc(S(=O)(=O)N2CCOCC2)s1)c1cccc(Br)c1 |  | 20 µM (active) |
